PLK1 PBD block: qHTS for Inhibitors of PLK1-PDB (polo-like kinase 1 - polo-box domain): Primary Screen; 360,000 compounds, 2.8% hits; Serine/threonine-protein kinase PLK1 (Homo sapiens), P53350; Plk1 PBD binding of FITC phosphopeptide, fluorescence polarization; Potency, µM, for the others: max response, negative = inhibition, most hits filed as inhibitors; also: series mostly up to about 57 µM; nearly all actives have a fitted effect of over 65% in size
ALDH1A1 block: qHTS Assay for Inhibitors of Aldehyde Dehydrogenase 1 (ALDH1A1). Aldehyde dehydrogenase 1A1 (Homo sapiens), P00352. Purified ALDH1A1, NADH fluorescence, propionaldehyde substrate. Potency, µM (doses to about 75.3 µM), for the others: at the top dose activity, negative = inhibition, usual class: inhibitors. 220,000 compounds, 7.3% hits. AID 1030, 2008; active = well fitted inhibition curve with a large enough effect, not every such curve was filed as active; inconclusive = small, poorly fitted or top-dose-only effect, or another doubt; inactive = no such curve, though single readings can be large or run the other way;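 also: plate controls were no enzyme wells and a reference inhibitor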
Target sequence (P00352 whole entry, looked up): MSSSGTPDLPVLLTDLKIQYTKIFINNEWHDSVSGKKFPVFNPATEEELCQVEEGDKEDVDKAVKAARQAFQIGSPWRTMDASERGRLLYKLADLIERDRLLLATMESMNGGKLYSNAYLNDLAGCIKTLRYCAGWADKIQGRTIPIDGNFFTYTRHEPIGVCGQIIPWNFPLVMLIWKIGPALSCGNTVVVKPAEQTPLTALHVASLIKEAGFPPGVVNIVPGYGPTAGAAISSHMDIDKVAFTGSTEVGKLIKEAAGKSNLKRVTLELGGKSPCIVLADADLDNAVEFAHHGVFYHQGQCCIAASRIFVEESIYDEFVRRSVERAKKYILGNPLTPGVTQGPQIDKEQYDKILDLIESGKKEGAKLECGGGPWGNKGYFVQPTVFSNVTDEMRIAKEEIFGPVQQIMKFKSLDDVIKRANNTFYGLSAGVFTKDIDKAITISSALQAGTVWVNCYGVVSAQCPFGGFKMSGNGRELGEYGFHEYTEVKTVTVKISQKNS
RORg inh: qHTS for inhibitors of ROR gamma transcriptional activity; Drosophila S2 Gal4-RORgamma UAS-luciferase reporter, 20 h; Potency, µM (titrated, usually from 53.6 µM), inactives show at the highest dose activity change, negative = inhibition, actives largely listed as inhibitors; 310,000 compounds, 5.4% hits; AID 2551, 2010; also: nearly all actives have a fitted effect of over 60% in size
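Drosophila Schneider cells stably carrying a metallothionein-driven Gal4 DBD–ROR gamma fusion and a UAS-Photinus luciferase reporter were exposed to compound for 1 hr, then induced with copper sulfate (700 uM final) for 20 hr at ambient temperature before luminescence reading.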
VP16 counter: VP16 counterscreen qHTS for inhibitors of ROR gamma transcriptional activity | 310,000 compounds, 3.5% hits | AID 2546, 2010 | Drosophila S2 Gal4-VP16 UAS-luciferase, luminescence, 20 h | Potency, µM (top dose mostly 53.6 µM), inactives show top-dose activity, negative = inhibition, hits mostly inhibitors;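 also: Gal4-VP16 expression switched on by copper sulfate through the metallothionein promoter; nearly all actives have a fitted effect of over 50% in size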
Sfp inh: qHTS Assay for Inhibitors of Bacillus subtilis Sfp phosphopantetheinyl transferase (PPTase); Biochemical Sfp PPTase activity, qHTS; Potency, µM, without a hit: largest response in the series, negative = inhibition, most hits filed as inhibitors; 310,000 compounds, 3.5% hits; AID 1490, 2009;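 also: the enzyme is Sfp with the accession as filed and its product quenches rhodamine fluorescence; 0% = enzyme reaction without inhibitor and -100% = no enzyme wells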
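With Hepes-Na pH 7.6 buffer containing 10 mM MgCl2, Sfp (15 nM) modified BHQ-2-YbbR (12.5 uM) using rhodamine-CoA (5 uM). Two reads 30 minutes apart at 525/598 nm yielded each well's rate.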
* marks the source's active call; other numbers are inactive results; ? = inconclusive; nt = no result given; [ ] = remark or other dose. A selection: hits, their analogues and other compounds. The true share with any hit is near 12%. Unless noted, calls follow the shape of the dose curve; as a rule, active = well fitted curve in the direction sought with a large enough effect; inconclusive = small, poorly fitted or top-dose-only effect, or another doubt; inactive = no such curve, though single readings can be large; an effect the other way counts as inactive or inconclusive. Unless noted, % is scaled to controls: 0 for no effect and ±100 for the full control effect; potency is read from the fitted curve at half-maximal effect.

SMILES	PLK1 PBD block	ALDH1A1 block	RORg inh	VP16 counter	Sfp inh
CCCC1NC(=O)c2cc3ccccc3cc2-n2c1nc1ccc(F)cc1c2=O (centres undefined)	-19%	nt	nt	nt	nt
COc1ccc(C(=O)NC2=NCCS2)cc1S(=O)(=O)N1CCOCC1	4%	nt	nt	nt	nt
Fc1cc(F)cc(NC(=S)NN2CCOCC2)c1	-8%	?	10µM*	7%[10 µM]	-7%
CCn1nnnc1SCC(=O)N1c2ccccc2CCc2ccccc21	-2%	2µM*	22%	4%[0.365 µM]	10%
O=C(O)/C=C\c1ccc(Cn2ccnc2)cc1	nt	-8%[20.9 µM]	3%[2.98 µM]	-6%[17 µM]	17%
Nc1ccccc1N=Cc1ccc(-c2cccc(Cl)c2)o1	?	?	?	13µM*	32µM*
COc1ccc(CN(C)c2ncnc3sccc23)c(OC)c1OC	-16%	nt	37%	-4%	-5%
CCN(C(=O)Cn1c(=O)n2nc(CCn3nc(C)cc3C)nc2c2ccccc21)c1cccc(C)c1	-4%	?	?	-15%	3%
COc1cc2c(cc1OC)C(c1ccccc1)N(C(=O)c1ccco1)CC2 (centres undefined)	-6%	?	5%	3%	-21%
C=CCN(C(=O)CCC(=O)O)C1CC(=O)N(c2ccc(OCCC)cc2)C1=O (centres undefined)	24µM*	?	24%	-9%	-3%
Cc1cccc2cc(C#N)c(NCCNS(=O)(=O)c3ccccc3)nc12	-12%	-3%	-9%	5%	-4%
Cc1ccc(/C=N/Nc2ncc(Cl)cc2Cl)s1	-4%	15%	4.5µM*	7.1µM*	12%
Cc1ccc(NC(=O)C(C)[n+]2ccccc2)cc1[N+](=O)[O-] (centres undefined)	-11%	-2%	-5%	-3%	7%
CC(C)c1ccc(C2C3CSCC=C3C(C#N)=C(N)C2(C#N)C#N)cc1 (centres undefined)	nt	16µM*	?	-27%	-6%
C=CCNC(=S)N1CCN(Cc2ccc3c(c2)OCO3)CC1	-9%	nt	-13%	-2%	18µM*
COc1ccc(NC(=O)C/C(C)=N/NC(=O)c2cccs2)c([N+](=O)[O-])c1	-7%	nt	20µM*	18µM*	4%
O=C(N=Nc1c(O)n(Cc2ccccc2)c2ccccc12)c1cc2ccccc2cc1O	-1%	18%	?	-46%	?
O=S1(=O)C[C@H](N2CCN(CC3CC3)CC2)[C@@H](COCc2ccccc2)N1	-7%	nt	nt	nt	nt
CC(C)(CO)NC(=S)NCc1ccco1	-22%	?	-2%	0%	16µM*
CCC1(CC)N=C(c2ccccc2)C(=S)N1	-5%	-3%	3.5µM*	11µM*	28%
O=C(O)c1ccc(CSc2nc3ccc(N4C(=O)C5C6C=CC(C6)C5C4=O)cc3s2)cc1 (centres undefined)	-7%	28µM*	19%	-23%	-25%
Fc1cccc(CN2CCN(C(=S)NCCc3ccccc3)CC2)c1	-8%	?	-13%	-12%	25%
CCCC(=O)Nc1cc(S(=O)(=O)N2CCOCC2)ccc1N1CCCCC1	24µM*	nt	nt	nt	nt
Cc1ccccc1NC(=O)Cn1nnc(C(=O)NCc2ccco2)c1N	27µM*	6%	-6%	6%	4%
CN(Cc1ccccc1)C(=O)Nc1c(Cl)cccc1Cl	-21%	nt	nt	nt	nt
SMILES	PLK1 PBD block	ALDH1A1 block	RORg inh	VP16 counter	Sfp inh
O=C(Nc1nnc(-c2ccc(Br)cc2)o1)C1=COCCO1	-1%	nt	nt	nt	nt
CN(CCOc1ccccc1)CC(=O)Nc1ccc(S(=O)(=O)N2CCCC2)cc1	-1%	13µM*	-5%	11%	56µM*
N/C(=N\c1nc2ccccc2o1)NC(=O)c1ccc(F)cc1	-9%	9%	2.5µM*	5.6µM*	2%
O=C(COC(=O)c1ccc(Br)o1)Nc1nc2ccccc2s1	-8%	5%	0%	-1%	14%
CC(C)OC(=O)c1c(NC(=O)c2ccco2)sc2c1CCCCC2	?	?	25%	0%	32µM*
Cn1c(=O)c2c(nc(N/N=C/c3ccncc3)n2Cc2ccccc2)n(C)c1=O	-3%	nt	2%	-16%	13%
Cc1ccc(S(=O)(=O)N2c3ccccc3OC(C(=O)OC(C)(C)C)(C(=O)OC(C)(C)C)C2CC(=O)c2ccccc2)cc1 (centres undefined)	-10%	nt	nt	nt	nt
CN1CCN(C(=S)c2ccc(-c3cccc([N+](=O)[O-])c3)o2)CC1	-22%	nt	-10%	6%	-16%
CC(=O)c1c(C)[nH]c(-c2ccccc2)nc1=S	?	0%	3.2µM*	?	-21%
CCOC(=O)C1=C(N)OC(CCl)=C(C#N)C1c1ccsc1 (centres undefined)	-12%	7.9µM*	-30%	?	6%
Fc1ccc(NC(=S)N/N=C/c2cccc(Br)c2)c(F)c1	0%	5%	0.71µM*	2.5µM*	-1%
CCOC(=O)NN1C(=O)c2ccccc2NC1c1ccc(N(C)C)cc1 (centres undefined)	1%	18µM*	-25%	-5%	-12%
COC(=O)[C@]12CCCCC=C1N(Cc1cccc3ccccc13)C(=O)[C@H](CC(=O)NCC1CCCCC1)C2	1%	nt	nt	nt	nt
COc1ccc(C(=O)[C@H]2[C@H]3C(=O)N(c4ccc(C)cc4)C(=O)[C@H]3C3C=CC=NN32)cc1 (some centres undefined)	1%	nt	-36%	4%	-9%
CS(=O)(=O)n1nc(OC(=O)c2cc(Br)ccc2Cl)cc1N	11µM*	-4%	0%	-23%	?
OCCCNCc1ccncc1	nt	-3%[13.5 µM]	nt	nt	nt
Cc1cn([C@H]2C[C@H](O)[C@@H](/C=C/C(=O)NCCN3CCCCC3)O2)c(=O)[nH]c1=O	-9%	nt	nt	nt	nt
CC(=O)CSc1nc(-c2ccccc2)c(-c2ccccc2)o1	0%	nt	7%	-9%	-12%
CCCCN=C1NN=C(c2ccc3c(c2)OCCO3)CS1	-8%	10µM*	4.5µM*	7.9µM*	40µM*
Cc1cc(C)nc(Nc2ccc(N3CCOCC3)cc2)n1	0%	-1%	5%	-10%	-29%
CN1CCN(c2ccc(NC(=O)c3ccc(Oc4ccccc4)cc3)cc2)CC1	-9%	nt	-38%	3%	0%
